In the supplement of paper PMC11732987, “Enantioselective OTUD7B fragment discovery through chemoproteomics screening and high-throughput optimisation” (Communications Chemistry, 2025):

How the values were obtained:
Assay in all cases: log2 ratio of Biotin-Ahx-Ub-VS probe labelling (fragment/DMSO); higher = less target engagement (more negative = stronger competition), active = hit call of the paper (q ≤ 0.05, log2 ratio ≤ -1)
Conditions in all cases: compound concentration: 200 uM; treatment time: 3 h
[1] = target: USP9X (UniProt Q93008)
Summary of the method: (§1)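 Labelled DUBs from HEK293T lysate were NeutrAvidin-enriched, digested with LysC and trypsin, and run by diaPASEF LC-MS/MS. Before that, each 495 µg sample in Tris/CHAPS/IGEPAL buffer with protease inhibitors was treated in triplicate with fragment at 200 µM or vehicle for 3 h, then with Biotin-Ahx-Ub-VS at 0.5 µM final for 1 h. Values are average log2 ratios of fragment over vehicle by unpaired t-test, based on global-median-normalised Spectronaut label-free quantities from proteins with ≥2 unique peptides.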

[2] = target: UniProt O00487
Summary of the method: as §1

[3] = target: UniProt O00507
Summary of the method: as §1

[4] = target: UniProt P51784
Summary of the method: as §1

[5] = target: T1, UniProt Q5T2D3
T1 sequence (whole entry): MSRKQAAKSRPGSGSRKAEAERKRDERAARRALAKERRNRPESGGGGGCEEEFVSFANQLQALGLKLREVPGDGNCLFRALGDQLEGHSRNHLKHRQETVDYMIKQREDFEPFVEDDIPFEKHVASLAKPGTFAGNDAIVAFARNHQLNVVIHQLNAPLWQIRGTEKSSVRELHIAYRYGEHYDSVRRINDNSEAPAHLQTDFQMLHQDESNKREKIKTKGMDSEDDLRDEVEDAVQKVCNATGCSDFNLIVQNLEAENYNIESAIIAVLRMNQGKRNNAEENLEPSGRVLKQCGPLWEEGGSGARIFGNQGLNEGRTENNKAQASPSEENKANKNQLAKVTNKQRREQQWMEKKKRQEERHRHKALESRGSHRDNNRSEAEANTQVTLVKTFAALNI
Summary of the method: as §1

[6] = target: T2, UniProt Q8TE49
T2 sequence (whole entry): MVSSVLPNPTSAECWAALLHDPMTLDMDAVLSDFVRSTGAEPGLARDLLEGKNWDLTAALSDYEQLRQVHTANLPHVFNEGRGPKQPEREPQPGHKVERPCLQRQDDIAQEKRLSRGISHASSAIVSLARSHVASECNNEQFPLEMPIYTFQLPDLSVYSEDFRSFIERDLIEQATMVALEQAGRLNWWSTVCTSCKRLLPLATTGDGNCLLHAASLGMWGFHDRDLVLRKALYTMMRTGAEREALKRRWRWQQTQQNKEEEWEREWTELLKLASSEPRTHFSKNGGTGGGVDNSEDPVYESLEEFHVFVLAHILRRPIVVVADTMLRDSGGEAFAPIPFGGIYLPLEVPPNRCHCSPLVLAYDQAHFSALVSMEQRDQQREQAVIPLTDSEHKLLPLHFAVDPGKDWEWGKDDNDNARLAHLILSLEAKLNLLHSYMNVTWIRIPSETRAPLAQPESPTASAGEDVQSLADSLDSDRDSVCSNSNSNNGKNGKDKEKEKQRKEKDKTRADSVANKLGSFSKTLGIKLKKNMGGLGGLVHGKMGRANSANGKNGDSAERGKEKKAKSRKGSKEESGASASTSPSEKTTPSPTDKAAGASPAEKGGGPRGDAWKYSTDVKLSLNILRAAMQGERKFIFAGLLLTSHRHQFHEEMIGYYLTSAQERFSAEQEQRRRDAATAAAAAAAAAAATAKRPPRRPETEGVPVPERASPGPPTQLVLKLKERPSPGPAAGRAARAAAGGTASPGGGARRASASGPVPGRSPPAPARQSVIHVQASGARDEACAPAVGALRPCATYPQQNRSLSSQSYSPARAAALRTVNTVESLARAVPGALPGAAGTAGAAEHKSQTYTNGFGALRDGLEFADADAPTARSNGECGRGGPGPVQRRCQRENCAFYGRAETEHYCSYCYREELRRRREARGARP
Summary of the method: as §1

[7] = target: T3, UniProt Q9P2H5
T3 sequence (whole entry): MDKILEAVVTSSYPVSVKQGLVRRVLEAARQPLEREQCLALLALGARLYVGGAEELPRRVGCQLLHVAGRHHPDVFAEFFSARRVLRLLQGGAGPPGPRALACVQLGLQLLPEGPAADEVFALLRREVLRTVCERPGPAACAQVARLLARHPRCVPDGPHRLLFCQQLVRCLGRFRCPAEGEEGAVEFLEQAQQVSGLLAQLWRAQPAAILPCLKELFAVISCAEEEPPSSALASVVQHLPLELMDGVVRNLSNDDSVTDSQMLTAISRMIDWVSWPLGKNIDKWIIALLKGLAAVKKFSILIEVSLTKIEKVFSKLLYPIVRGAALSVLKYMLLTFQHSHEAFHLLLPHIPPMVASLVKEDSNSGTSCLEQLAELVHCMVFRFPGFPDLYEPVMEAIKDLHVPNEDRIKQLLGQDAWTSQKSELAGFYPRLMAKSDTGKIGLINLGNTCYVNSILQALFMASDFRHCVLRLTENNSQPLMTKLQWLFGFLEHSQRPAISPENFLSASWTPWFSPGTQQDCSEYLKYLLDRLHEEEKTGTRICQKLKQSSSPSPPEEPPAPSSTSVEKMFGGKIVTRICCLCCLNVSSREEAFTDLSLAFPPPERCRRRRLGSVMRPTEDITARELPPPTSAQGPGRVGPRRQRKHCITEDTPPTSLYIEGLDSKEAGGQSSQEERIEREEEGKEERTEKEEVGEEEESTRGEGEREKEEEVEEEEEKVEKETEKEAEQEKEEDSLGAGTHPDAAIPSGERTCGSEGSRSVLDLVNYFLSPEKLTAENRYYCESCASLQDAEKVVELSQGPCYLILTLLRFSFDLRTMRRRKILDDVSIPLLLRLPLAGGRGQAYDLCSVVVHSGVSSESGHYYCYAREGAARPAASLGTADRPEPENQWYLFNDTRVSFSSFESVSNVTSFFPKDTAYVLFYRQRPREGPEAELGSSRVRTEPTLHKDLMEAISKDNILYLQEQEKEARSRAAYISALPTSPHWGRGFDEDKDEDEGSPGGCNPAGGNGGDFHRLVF
Summary of the method: as §1

[8] = target: T4, UniProt Q9UGI0
T4 sequence (whole entry): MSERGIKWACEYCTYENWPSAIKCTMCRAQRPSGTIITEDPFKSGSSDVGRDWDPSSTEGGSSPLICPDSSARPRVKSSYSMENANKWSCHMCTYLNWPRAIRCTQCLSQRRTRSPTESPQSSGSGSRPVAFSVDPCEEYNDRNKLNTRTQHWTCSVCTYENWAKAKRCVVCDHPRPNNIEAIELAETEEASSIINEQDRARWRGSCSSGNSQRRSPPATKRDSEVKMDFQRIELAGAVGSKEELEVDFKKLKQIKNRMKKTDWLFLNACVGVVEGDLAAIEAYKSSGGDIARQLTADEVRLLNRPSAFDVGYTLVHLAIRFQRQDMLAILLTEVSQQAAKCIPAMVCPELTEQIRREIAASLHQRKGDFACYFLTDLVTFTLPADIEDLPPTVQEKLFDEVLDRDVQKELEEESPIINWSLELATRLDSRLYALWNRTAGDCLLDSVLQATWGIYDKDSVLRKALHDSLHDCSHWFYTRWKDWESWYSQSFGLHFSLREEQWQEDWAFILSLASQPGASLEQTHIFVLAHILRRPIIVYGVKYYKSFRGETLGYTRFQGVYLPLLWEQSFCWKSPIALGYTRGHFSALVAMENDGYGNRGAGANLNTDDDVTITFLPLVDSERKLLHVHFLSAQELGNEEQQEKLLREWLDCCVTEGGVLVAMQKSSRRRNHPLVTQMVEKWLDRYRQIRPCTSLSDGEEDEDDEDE
Summary of the method: as §1

[9] = target: T5, YOD1 (UniProt Q5VVQ6)
T5 sequence (whole entry): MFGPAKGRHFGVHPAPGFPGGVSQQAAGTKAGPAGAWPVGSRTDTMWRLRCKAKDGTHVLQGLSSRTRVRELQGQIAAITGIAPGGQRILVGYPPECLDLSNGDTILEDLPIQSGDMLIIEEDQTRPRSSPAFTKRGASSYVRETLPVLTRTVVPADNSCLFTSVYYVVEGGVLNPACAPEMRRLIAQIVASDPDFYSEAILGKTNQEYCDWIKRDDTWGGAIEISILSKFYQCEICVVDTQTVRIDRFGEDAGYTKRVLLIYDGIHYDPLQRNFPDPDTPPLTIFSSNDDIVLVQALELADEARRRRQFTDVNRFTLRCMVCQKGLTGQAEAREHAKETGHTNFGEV
Summary of the method: as §1

Measured: log2 ratio of Biotin-Ahx-Ub-VS probe labelling

USP9X, sequence (Q93008 whole entry, the tested form may be a part): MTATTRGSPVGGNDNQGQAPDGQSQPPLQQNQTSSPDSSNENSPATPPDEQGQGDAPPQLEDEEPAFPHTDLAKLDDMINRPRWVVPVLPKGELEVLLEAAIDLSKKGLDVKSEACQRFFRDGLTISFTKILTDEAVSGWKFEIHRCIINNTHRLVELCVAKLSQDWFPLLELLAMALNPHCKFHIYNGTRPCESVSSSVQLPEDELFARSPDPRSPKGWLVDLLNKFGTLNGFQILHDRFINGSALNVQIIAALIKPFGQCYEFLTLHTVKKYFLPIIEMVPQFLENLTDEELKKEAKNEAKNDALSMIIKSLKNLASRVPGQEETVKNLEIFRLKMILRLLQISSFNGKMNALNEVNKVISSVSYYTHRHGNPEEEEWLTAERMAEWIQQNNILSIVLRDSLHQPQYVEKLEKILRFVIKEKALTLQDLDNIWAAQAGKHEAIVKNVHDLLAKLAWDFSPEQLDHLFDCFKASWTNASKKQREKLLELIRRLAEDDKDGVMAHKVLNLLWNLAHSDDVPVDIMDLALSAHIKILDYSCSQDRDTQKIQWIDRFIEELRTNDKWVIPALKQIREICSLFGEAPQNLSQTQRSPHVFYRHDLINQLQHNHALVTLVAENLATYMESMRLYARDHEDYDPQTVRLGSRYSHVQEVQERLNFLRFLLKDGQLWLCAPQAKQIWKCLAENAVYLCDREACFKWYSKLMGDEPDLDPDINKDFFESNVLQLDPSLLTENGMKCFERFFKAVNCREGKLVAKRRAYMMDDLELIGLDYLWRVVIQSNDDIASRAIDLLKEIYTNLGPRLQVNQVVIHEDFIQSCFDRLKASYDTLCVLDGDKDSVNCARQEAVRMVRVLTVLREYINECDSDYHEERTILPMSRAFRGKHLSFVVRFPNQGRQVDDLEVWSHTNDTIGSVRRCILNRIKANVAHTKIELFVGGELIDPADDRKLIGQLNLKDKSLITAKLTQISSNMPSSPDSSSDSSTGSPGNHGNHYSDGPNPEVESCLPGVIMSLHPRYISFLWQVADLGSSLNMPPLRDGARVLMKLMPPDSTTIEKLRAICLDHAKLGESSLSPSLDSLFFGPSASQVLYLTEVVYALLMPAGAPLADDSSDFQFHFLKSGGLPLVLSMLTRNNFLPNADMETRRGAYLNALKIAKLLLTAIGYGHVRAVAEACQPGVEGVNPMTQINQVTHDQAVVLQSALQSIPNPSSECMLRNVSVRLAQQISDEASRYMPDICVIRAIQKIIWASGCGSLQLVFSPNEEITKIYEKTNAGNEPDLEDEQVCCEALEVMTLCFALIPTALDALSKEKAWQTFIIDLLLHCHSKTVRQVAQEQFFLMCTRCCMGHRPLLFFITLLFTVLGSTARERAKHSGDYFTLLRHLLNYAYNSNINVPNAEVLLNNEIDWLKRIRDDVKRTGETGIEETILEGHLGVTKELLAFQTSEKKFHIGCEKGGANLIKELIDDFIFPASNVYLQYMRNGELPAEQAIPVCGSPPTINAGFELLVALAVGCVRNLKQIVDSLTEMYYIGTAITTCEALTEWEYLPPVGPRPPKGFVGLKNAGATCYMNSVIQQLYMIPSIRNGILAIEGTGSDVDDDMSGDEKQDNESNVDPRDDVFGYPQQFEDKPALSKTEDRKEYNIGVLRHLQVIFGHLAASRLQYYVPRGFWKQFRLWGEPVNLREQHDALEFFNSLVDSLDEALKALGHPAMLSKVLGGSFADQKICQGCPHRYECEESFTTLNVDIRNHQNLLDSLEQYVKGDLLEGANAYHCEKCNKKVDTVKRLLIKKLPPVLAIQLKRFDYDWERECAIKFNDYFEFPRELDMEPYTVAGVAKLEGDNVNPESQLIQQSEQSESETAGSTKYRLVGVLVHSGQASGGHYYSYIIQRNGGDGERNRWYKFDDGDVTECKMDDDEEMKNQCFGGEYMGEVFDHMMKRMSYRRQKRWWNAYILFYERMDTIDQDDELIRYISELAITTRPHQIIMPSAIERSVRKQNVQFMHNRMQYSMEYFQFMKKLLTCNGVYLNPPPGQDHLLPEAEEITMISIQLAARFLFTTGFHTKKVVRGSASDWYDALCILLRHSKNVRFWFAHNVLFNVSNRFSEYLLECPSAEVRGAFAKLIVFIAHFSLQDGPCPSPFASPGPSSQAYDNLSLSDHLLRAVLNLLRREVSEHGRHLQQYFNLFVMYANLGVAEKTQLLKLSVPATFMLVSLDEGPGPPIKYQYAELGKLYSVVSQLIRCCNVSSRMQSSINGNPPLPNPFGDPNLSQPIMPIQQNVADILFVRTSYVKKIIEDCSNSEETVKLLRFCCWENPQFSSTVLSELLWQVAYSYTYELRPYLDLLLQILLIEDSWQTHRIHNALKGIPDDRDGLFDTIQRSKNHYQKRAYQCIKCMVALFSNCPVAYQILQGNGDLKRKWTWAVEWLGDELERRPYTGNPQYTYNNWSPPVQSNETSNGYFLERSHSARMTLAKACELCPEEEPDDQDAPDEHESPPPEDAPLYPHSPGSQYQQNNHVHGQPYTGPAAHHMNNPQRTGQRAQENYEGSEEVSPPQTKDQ
UniProt O00507, sequence (O00507 whole entry): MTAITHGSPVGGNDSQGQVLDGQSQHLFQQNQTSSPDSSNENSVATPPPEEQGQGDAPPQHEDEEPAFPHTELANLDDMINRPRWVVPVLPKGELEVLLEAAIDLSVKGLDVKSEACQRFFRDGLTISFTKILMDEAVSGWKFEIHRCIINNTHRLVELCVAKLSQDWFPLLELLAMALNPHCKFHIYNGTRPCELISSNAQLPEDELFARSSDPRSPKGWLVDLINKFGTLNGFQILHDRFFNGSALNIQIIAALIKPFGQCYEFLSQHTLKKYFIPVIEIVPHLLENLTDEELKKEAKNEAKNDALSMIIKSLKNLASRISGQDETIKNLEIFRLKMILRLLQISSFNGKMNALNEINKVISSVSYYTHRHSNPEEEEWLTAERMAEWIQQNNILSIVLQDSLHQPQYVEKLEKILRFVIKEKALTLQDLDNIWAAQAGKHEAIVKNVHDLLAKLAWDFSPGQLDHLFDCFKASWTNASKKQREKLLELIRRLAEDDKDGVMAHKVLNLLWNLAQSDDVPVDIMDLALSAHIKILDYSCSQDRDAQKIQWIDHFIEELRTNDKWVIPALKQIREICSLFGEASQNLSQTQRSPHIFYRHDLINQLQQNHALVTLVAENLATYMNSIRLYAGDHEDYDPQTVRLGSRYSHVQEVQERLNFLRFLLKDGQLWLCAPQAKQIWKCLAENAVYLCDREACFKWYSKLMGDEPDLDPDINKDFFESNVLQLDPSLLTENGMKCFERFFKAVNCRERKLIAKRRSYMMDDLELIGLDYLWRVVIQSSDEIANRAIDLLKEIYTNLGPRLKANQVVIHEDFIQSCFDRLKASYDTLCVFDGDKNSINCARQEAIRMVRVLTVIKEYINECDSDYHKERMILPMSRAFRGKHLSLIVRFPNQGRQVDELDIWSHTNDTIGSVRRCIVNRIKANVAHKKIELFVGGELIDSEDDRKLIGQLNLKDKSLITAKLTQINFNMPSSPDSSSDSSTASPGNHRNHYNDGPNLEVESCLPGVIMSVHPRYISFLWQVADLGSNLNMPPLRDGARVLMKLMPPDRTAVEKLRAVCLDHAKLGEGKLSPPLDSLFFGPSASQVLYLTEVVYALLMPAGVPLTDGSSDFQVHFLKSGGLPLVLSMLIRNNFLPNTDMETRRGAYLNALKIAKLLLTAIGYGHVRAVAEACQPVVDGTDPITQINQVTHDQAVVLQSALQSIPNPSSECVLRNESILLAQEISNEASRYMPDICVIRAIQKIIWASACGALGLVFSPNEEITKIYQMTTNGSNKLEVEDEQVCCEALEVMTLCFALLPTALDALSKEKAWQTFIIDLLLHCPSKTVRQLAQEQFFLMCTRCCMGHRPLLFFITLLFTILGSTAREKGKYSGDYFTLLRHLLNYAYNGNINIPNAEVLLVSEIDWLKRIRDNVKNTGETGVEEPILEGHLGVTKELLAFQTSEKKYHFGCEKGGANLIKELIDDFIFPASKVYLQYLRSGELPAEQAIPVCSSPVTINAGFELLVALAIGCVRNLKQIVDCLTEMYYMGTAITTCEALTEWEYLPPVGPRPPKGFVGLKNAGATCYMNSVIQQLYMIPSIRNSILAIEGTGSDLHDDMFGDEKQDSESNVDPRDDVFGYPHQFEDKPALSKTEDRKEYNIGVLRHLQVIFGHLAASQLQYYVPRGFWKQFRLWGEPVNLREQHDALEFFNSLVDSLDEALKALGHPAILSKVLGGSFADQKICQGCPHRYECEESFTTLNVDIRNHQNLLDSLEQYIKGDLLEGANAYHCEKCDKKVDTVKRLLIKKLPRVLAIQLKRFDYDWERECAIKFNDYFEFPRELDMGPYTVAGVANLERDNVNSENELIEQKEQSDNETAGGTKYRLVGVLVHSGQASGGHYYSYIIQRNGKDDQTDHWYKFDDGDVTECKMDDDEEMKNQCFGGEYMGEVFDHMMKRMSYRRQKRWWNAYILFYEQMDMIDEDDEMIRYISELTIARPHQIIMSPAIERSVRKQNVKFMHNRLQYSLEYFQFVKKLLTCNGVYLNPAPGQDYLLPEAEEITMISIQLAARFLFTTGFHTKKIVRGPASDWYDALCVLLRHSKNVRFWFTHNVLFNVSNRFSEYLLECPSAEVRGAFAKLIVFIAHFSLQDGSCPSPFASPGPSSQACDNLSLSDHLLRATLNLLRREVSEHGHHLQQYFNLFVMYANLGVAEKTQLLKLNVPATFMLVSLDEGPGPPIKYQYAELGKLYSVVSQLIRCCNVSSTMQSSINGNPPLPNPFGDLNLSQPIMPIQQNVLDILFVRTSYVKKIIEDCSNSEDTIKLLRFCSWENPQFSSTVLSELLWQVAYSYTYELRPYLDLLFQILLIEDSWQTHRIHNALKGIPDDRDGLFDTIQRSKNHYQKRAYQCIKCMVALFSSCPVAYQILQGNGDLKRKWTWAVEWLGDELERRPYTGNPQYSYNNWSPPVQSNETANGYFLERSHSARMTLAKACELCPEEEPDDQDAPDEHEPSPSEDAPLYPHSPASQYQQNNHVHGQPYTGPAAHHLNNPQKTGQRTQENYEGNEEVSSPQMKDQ

CC(NC(=O)CCl)c1cc2n(n1)CCCC2.Cl (centres undefined)
inactive: [1] -0.0806 | [2] -0.00796 | [3] 0.229 | [4] 0.0045 | [5] 0.0101 | [6] -0.631 | [7] -0.0486 | [8] 0.22 | [9] -0.00538
